Consider 15 compounds from PubChem BioAssay (EPA / NIEHS).

Structures are written as SMILES. Records with an inconclusive call do not appear. The source made the active and inactive calls. Rule for the calls: active = hit-call score of the fitted dose curve at least 0.9, where 1 is the maximum; inconclusive = response in the unintended direction; inactive = score below 0.9.

Assay [1] has as its target human CYP4F12, CYP4F12 (gene 66002) (UniProt Q9HCS2). Nature of the assay: NVS_ADME_hCYP4F12: NovaScreen (NVS) CYP450-related Enzyme Activity (ADME) Assay for human CYP4F12 (AID 2283111). In short, it runs like this: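 Cell-free fluorescence assay of recombinant human CYP4F12 activity on a specific substrate, read 0.5 h after dosing. Primary screen in duplicate at 10 uM, then concentration series for actives; loss of signal fitted against acetonitrile negative control.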

Assay [2] addresses human Acetylcholinesterase (AChE), ACHE (gene 43) (UniProt P22303). Nature of the assay: NVS_ENZ_hAChE: NovaScreen (NVS) Enzymatic Assay for human Acetylcholinesterase (AChE) (AID 2283129). An outline of the steps:
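Cell-free colorimetric enzyme-activity assay; compounds read 0.33 hour after dosing, loss of signal vs DMSO baseline. Primary screen in duplicate at 25 uM single concentration, with active compounds retested in concentration series.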

Assay [3] addresses human AMP-activated Protein Kinase, alpha 1 (AMPKa1), PRKAA1 (gene 5562) (UniProt Q13131). Briefly: NVS_ENZ_hAMPKa1: NovaScreen (NVS) Enzymatic Assay for human AMP-activated Protein Kinase, alpha 1 (AMPKa1) (AID 2283130). In short, it runs like this: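 Recombinant human AMPKα1 activity was measured cell-free by fluorescent substrate conversion with electrophoretic mobility-shift separation, 1 h after dosing. Duplicate single-point screening was at 25 uM; actives (≥30% inhibition) were retested in concentration-response up to 50 uM.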

The target in assay [4] is human Fibroblast Growth Factor Receptor 1 (FGFR1), FGFR1 (gene 2260) (UniProt P11362). Briefly: NVS_ENZ_hFGFR1: NovaScreen (NVS) Enzymatic Assay for human Fibroblast Growth Factor Receptor 1 (FGFR1) (AID 2283159). In short, it runs like this:
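Cell-free recombinant kinase with fluorescent substrate, product separated by electrophoretic mobility shift; read 1 hour after dosing, loss of signal relative to DMSO. Initial screen in duplicate at 25 uM, actives followed in concentration series.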

Assay [5] deals with PPP2CA (gene 5515) (UniProt P67775). Nature of the assay: NVS_ENZ_hPPP2CA: NovaScreen (NVS) Enzymatic Assay for human Protein Phosphatase 2 Aatalytic subunit Alpha (PPP2CA) (AID 2283199). An outline of the steps: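 Recombinant human PPP2CA with fluorescent substrate; product separated from substrate by electrophoretic mobility shift, read 1.33 h after dosing. Duplicate single-point at 25 uM, then singleton concentration-response up to 50 uM; loss of signal versus DMSO.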

The target in assay [6] is human Tyrosine Protein Kinase Receptor Tie-2 (Tie2), TEK (gene 7010) (UniProt Q02763). Nature of the assay: NVS_ENZ_hTie2: NovaScreen (NVS) Enzymatic Assay for human Tyrosine Protein Kinase Receptor Tie-2 (Tie2) (AID 2283225). In short, it runs like this: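 Recombinant human Tie2 kinase activity was read cell-free by fluorescence with electrophoretic mobility shift, 1 hour after dosing. The screen used 25 uM in duplicate, then concentration-response up to 50 uM. Signal loss was scored against DMSO.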
Sequence of human Tyrosine Protein Kinase Receptor Tie-2 (Tie2), TEK (gene 7010) (Q02763 whole entry, looked up): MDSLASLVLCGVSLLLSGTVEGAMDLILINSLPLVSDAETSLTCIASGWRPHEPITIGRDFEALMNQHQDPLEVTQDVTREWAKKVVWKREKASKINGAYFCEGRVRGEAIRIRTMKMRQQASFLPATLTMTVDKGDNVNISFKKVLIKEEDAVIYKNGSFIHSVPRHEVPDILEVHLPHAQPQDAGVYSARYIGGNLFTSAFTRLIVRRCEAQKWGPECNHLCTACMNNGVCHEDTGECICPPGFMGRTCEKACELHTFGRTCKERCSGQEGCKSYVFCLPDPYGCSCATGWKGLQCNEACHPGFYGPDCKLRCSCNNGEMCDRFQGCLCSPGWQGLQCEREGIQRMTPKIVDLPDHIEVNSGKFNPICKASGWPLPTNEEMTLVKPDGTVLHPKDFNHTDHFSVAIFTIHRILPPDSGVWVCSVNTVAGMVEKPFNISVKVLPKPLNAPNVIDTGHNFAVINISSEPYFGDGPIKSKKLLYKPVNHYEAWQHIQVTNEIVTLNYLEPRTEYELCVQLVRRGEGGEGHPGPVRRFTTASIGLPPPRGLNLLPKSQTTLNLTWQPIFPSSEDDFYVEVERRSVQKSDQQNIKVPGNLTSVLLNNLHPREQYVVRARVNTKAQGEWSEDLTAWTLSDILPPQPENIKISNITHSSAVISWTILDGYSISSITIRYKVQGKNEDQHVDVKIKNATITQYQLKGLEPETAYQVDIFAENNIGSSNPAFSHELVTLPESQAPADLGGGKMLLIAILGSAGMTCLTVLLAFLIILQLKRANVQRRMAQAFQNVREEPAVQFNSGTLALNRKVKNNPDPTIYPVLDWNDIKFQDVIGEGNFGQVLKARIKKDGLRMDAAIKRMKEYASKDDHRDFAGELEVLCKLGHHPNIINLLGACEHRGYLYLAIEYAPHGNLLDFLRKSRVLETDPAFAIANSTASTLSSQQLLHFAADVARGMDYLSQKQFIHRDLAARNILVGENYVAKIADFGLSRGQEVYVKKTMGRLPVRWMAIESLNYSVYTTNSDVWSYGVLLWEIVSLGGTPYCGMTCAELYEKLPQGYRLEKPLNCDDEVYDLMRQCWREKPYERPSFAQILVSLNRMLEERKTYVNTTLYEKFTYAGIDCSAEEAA

The target of assay [7] is rat Acetylcholinesterase (AChE), Ache (gene 83817) (UniProt P37136). Briefly: NVS_ENZ_rAChE: NovaScreen (NVS) Enzymatic Assay for rat Acetylcholinesterase (AChE) (AID 2283233). In short, it runs like this:
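Rat brain membrane acetylcholinesterase activity measured colorimetrically 0.33 h after compound addition, loss of signal relative to DMSO. Primary screen in duplicate at 25 uM; actives re-run as concentration-response with 50 uM top concentration.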

The test system of assay [8] is rat Monoamine Oxidase, MAO-A, Peripheral (MAOAP), gene 29253. Nature of the assay: NVS_ENZ_rMAOAP: NovaScreen (NVS) Enzymatic Assay for rat Monoamine Oxidase, MAO-A, Peripheral (MAOAP) (AID 2283237). In short, it runs like this:
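Rat liver mitochondrial membranes served as the MAO-A source, with enzyme activity measured by radiometric scintillation counting 1.17 hours after dosing. Loss of signal was fitted against DMSO; primary screen used 25 uM in duplicate, follow-up used concentration series.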

Assay [9] deals with rat Monoamine Oxidase, MAO-A, Central (MAOAC), gene 29253. Nature of the assay: NVS_ENZ_rMAOAC: NovaScreen (NVS) Enzymatic Assay for rat Monoamine Oxidase, MAO-A, Central (MAOAC) (AID 2283243).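 Note: potency refers to inhibition seen as signal drop below DMSO baseline.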 An outline of the steps: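 Rat brain tissue extract used as enzyme source in a cell-free radiometric assay, read by scintillation counting 1.5 hours after dosing. Loss of signal relative to DMSO baseline scored; primary screen at 25 uM in duplicate, actives followed up in concentration series.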

In assay [10] the target is human Neonicotinoid receptor (NNR), CHRNA2 (gene 1135) (UniProt Q15822). Nature of the assay: NVS_LGIC_hNNR_NBungSens: NovaScreen (NVS) Ligand-Gated Ion Channel Assay for human Neonicotinoid receptor (NNR) (AID 2283313). An outline of the steps: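 Radioligand displacement on human neuroblastoma membranes, 2 h, filter-based scintillation counting. Primary screen in duplicate at 25 uM; chemicals passing threshold (e.g. 30% inhibition) run singleton concentration-response to 50 uM; loss of binding fitted versus DMSO.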
Sequence of human Neonicotinoid receptor (NNR), CHRNA2 (gene 1135) (Q15822 whole entry, looked up): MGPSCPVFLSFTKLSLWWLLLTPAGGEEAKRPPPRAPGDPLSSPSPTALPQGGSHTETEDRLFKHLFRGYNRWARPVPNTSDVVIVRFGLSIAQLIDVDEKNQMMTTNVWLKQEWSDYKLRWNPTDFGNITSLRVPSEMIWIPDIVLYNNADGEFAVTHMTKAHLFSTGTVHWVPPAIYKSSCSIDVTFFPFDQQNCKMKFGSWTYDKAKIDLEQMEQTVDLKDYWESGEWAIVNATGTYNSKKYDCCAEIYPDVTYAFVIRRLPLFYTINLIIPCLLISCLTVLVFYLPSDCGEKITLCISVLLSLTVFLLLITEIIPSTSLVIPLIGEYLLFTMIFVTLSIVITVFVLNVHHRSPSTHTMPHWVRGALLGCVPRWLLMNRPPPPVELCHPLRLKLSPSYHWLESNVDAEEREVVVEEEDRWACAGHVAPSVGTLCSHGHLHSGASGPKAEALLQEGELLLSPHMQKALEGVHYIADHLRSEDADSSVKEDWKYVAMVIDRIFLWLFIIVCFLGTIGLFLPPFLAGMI

Assay [11] deals with bovine Gamma-Aminobutyric Acid Type A Receptor BDZ, alpha 1 site (GABARa1), GABRA1 (gene 780973) (UniProt P08219). Briefly: NVS_LGIC_bGABARa1: NovaScreen (NVS) Ligand-Gated Ion Channel Assay for bovine Gamma-Aminobutyric Acid Type A Receptor BDZ, alpha 1 site (GABARa1) (AID 2283321). An outline of the steps:
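Radioligand competition binding on bovine cortical membranes, 0.75 h, filter-based scintillation counting. Primary single concentration 25 uM in duplicate; actives rerun in concentration-response to 50 uM max. Loss of signal fitted versus DMSO.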

Assay [12] deals with rat CYP2B1, gene 24300. Briefly: NVS_ADME_rCYP2B1: NovaScreen (NVS) CYP450-related Enzyme Activity (ADME) Assay for rat CYP2B1 (AID 2283117). An outline of the steps: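 Recombinant rat CYP2B1 with fluorogenic substrate, read at 0.75 h. Primary screen in duplicate at 10 uM; compounds meeting threshold (e.g., 30% inhibition) re-run in concentration-response up to 20 uM. Fitted against acetonitrile control.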

The target of assay [13] is Bile acid receptor (Homo sapiens) (UniProt Q96RI1). Nature of the assay: NVS_NR_hFXR_Agonist: NovaScreen (NVS) Nuclear Receptor Binding Assay for human Farnesoid X Receptor Agonism (FXR) (AID 2283347). An outline of the steps: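 Cell-free TR-FRET binding assay with extracted human FXR protein, agonist format, read 1 h after dosing. Primary screen at 25 uM single concentration in duplicate, actives retested in concentration series; gain of signal versus DMSO.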

Assay [14] addresses rat CYP1A2, Cyp1a2 (gene 24297) (UniProt P04799). Briefly: NVS_ADME_rCYP1A2: NovaScreen (NVS) CYP450-related Enzyme Activity (ADME) Assay for rat CYP1A2 (AID 2283115). An outline of the steps: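 Cell-free recombinant rat enzyme with fluorogenic substrate, read by fluorescence intensity 1 hour after dosing. Loss of signal versus acetonitrile negative control; primary screen at 10 uM in duplicate, actives followed in concentration series.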

The target of assay [15] is Voltage-dependent N-type calcium channel subunit alpha-1B (Rattus norvegicus) (UniProt Q02294). Nature of the assay: NVS_IC_rCaChN: NovaScreen (NVS) Ion Channel Assay for rat Calcium Channel, Type N (CaChN) (AID 2283317).
The target of assay [16] is human Phosphatase and Tensin Homolog (PTEN), PTEN (gene 5728) (UniProt P60484). Briefly: NVS_ENZ_hPTEN: NovaScreen (NVS) Enzymatic Assay for human Phosphatase and Tensin Homolog (PTEN) (AID 2283203). In short, it runs like this:
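Cell-free recombinant human PTEN with fluorescent substrate; product separated by electrophoretic mobility shift and read by fluorescence 1 h after dosing. Primary screen in duplicate at 25 uM, actives followed in concentration series versus DMSO.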

Sequence of human Acetylcholinesterase (AChE), ACHE (gene 43) (P22303 whole entry, looked up): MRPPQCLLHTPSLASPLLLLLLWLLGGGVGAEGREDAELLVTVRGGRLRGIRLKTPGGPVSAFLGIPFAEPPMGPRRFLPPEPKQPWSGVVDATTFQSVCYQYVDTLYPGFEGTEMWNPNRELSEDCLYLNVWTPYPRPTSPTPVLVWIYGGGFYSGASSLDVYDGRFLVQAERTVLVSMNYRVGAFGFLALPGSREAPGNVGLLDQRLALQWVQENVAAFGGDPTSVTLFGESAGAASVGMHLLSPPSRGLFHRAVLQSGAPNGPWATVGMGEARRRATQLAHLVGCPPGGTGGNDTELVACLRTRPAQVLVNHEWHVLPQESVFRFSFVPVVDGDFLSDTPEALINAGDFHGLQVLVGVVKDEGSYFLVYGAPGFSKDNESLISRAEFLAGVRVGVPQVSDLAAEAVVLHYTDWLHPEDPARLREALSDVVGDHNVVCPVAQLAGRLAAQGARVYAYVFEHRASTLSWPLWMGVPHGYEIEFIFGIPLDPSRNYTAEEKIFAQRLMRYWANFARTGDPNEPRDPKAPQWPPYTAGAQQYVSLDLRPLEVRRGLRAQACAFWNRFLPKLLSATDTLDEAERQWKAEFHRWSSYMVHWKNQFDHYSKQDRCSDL
Sequence of human CYP4F12, CYP4F12 (gene 66002) (Q9HCS2 whole entry, looked up): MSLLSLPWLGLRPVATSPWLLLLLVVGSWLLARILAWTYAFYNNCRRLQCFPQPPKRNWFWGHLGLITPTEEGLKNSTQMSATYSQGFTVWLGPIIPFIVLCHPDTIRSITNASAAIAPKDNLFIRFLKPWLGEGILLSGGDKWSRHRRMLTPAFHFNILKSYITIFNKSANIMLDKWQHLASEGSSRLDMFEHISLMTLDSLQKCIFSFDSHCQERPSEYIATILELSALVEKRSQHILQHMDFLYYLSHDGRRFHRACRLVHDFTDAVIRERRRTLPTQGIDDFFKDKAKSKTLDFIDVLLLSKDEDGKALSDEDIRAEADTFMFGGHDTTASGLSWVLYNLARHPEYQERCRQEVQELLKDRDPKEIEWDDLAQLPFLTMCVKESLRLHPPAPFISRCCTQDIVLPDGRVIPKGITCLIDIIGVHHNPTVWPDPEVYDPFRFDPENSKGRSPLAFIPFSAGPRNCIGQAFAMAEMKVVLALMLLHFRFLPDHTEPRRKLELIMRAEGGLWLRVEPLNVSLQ
Sequence of human Fibroblast Growth Factor Receptor 1 (FGFR1), FGFR1 (gene 2260) (P11362 whole entry, looked up): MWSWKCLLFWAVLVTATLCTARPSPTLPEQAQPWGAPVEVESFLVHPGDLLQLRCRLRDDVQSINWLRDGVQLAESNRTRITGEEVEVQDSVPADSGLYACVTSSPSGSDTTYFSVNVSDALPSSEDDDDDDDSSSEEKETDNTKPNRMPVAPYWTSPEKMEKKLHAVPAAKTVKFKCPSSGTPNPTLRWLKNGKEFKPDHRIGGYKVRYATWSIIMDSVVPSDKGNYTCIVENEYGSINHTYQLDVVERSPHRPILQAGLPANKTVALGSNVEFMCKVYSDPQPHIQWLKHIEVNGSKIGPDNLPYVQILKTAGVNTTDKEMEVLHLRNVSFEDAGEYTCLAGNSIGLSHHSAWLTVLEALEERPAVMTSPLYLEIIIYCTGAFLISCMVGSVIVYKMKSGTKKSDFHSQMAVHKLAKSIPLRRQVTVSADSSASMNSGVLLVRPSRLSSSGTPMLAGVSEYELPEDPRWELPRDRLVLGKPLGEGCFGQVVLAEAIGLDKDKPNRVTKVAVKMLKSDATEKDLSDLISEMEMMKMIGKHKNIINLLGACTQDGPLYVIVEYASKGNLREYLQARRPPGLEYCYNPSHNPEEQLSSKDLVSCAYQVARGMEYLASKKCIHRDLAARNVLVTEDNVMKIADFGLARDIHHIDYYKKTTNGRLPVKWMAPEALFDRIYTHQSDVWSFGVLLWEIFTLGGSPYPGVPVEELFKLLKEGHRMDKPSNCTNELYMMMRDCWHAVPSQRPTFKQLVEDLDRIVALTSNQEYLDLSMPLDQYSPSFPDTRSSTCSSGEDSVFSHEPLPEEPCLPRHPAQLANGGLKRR
Sequence of rat Acetylcholinesterase (AChE), Ache (gene 83817) (P37136 whole entry, looked up): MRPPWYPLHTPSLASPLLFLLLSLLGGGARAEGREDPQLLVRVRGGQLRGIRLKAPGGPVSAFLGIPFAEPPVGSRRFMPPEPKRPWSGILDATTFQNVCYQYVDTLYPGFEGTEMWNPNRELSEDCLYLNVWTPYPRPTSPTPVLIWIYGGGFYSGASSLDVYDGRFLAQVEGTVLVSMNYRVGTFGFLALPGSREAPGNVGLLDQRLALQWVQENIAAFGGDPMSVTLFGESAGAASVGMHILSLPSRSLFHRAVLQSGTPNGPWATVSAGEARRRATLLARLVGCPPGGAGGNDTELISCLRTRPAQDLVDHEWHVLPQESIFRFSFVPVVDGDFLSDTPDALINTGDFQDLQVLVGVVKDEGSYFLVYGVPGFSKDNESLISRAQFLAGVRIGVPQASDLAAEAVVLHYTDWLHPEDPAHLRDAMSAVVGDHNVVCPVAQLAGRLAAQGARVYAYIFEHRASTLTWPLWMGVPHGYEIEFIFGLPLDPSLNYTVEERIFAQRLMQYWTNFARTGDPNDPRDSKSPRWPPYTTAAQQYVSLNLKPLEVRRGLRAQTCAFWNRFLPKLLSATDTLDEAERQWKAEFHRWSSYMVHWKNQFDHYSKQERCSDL
Sequence of human AMP-activated Protein Kinase, alpha 1 (AMPKa1), PRKAA1 (gene 5562) (Q13131 whole entry, looked up): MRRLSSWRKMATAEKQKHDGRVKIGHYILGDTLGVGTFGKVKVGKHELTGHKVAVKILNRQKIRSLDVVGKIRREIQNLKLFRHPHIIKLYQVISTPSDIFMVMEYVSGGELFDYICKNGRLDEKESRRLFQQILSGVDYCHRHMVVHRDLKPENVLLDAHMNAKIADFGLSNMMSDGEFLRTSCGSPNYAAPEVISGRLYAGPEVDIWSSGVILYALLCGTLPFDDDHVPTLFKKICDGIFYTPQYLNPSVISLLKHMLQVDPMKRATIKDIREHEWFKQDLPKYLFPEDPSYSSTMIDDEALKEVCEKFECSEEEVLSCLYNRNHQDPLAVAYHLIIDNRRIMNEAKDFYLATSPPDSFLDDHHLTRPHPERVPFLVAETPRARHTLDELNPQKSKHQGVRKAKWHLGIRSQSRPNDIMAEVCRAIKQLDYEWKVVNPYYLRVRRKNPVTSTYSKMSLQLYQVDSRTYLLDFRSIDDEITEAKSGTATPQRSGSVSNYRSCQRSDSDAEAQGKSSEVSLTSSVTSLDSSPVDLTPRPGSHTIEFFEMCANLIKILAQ

With `CCN(CC)CCNc1ccc(CNC=O)c2sc3ccc(OC)cc3c(=O)c12`, the half-maximal activity concentration (AC50) (as a rule, the midpoint of the concentration-response curve, whichever way the signal moves) was 1.41 µM (active) in assay [1]; 13.9 µM (active) in [2]; 15.7 µM (active) in assay [7]; 9.35 µM (active) in [8]; 25 µM (active) in assay [9]. The outcome in assay [3], in [4], in assay [5], in [6], in assay [10] and in assay [11] was inactive.

For `CS(=O)(=O)c1ccc([C@@H](CC2CCCC2)C(=O)Nc2cnccn2)cc1Cl`, the compound was classed as inactive in assay [2].

With `CCCCC(CC)COC(=O)CCCCCCCCC(=O)OCC(CC)CCCC` (stereo unspecified), the AC50 in assay [2] is 16.7 µM (active).

As to `Cc1cc(O)cc(C)c1Cl`, in assay [12], the concentration at half-maximal activity (AC50) is 16.7 µM (active).

Take `CCc1nc(N)nc(N)c1-c1ccc(Cl)cc1`: in [2], the compound was classed as inactive.

In the case of `CCOC(N)=O`, the outcome in assay [1] and in assay [3] was inactive.

For the compound `CCCCOC(=O)C(C)Oc1ccc(Oc2ccc(C(F)(F)F)cn2)cc1` (stereo unspecified), the call in assay [12] and in assay [13] was inactive.

For `CCCCCCCC(=O)O`, the concentration at half-maximal activity (AC50) in assay [1] is 4.61 µM (active); in assay [10], 37.4 µM (active). Further, the outcome in assay [2], in assay [3], in [4], in [6] and in [7] was inactive.

Take `c1ccc2sc(SN(C3CCCCC3)C3CCCCC3)nc2c1`: the outcome in assay [14] was inactive.

For the compound `COC(=O)CCC(=O)OC`, the result in [1] and in assay [15] was inactive.

On to `CC[C@H](C)C(=O)O[C@H]1C[C@@H](C)C=C2C=C[C@H](C)[C@H](CC[C@@H]3C[C@@H](O)CC(=O)O3)[C@H]21`, for which the result in assay [1], in assay [4], in [16] and in assay [6] was inactive.

For the compound `CNC(=O)[C@H]1O[C@@H](n2cnc3c(NCc4cc(Cl)ccc4OCc4cc(C)no4)ncnc32)[C@H](O)[C@@H]1N`, the outcome in assay [1] and in assay [4] was inactive.

Consider `CN1CCC[C@H]1c1cccnc1`, for which the compound was called inactive in assay [1] and in assay [5]. The concentration at half-maximal activity (AC50) in assay [10] was 1.3 µM (active).

On to `CCN(C(=O)c1cc(C)cc(OC[C@H](C)Nc2ccncc2)c1)C(C)C`, for which the AC50 in assay [2] was 6.7 µM (active).

In the case of `CCOC(=O)C1=NOC(c2ccccc2)(c2ccccc2)C1`, the compound was classed as inactive in assay [14] and in [7].
